# Assay results taken from PubChem BioAssay (NCATS).
# Inconclusive results are not listed. Entries that show only a call come without a potency. Values without a mark were called inactive. The source made the active and inactive calls. Calls come from the whole dose curve; as a rule, active = well fitted curve in the direction sought with a large enough effect; inconclusive = small, poorly fitted or top-dose-only effect, or another doubt; inactive = no such curve, though single readings can be large; an effect the other way counts as inactive or inconclusive.
# Key:
# [1] = Primary qHTS for inhibitors of La Crosse Virus (LACV) - induced cell death in SH-SY5Y cells (AID 1508616); note: potency is the fitted concentration of half-maximal effect
# Procedure, shortened: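 Readout was luminescence from ATPLite 1step added after a 6-day LACV infection (0.01 MOI) of SH-SY5Y cells that had received pin-transferred compound 24 hr after seeding.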
# [2] = biological target: Calcium and integrin-binding protein 1 (Homo sapiens) (UniProt Q99828); assay: Validation qHTS for Identification of Calcium Integrin Binding protein 1 (CIB1) Competitor (AID 1508618)
# Calcium and integrin-binding protein 1 (Homo sapiens), sequence (Q99828 whole entry, looked up): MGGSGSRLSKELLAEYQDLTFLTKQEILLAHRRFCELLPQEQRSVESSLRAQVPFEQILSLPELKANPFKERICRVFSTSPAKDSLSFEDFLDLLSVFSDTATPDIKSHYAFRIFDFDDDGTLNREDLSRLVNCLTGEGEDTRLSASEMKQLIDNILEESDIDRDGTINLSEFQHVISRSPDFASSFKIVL
# Procedure, shortened: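 CIB1-GST (1 uM final) incubated 15 min at room temperature with compounds (up to 114 uM), then FITC-labelled alphaIIb peptide (100 nM) added. FP read (Ex 480/Em 540) after 15 min, pH 7.4 buffer containing 5 mM CaCl2.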
# [3] = biological target: Papain (Carica papaya) (UniProt P00784); assay: Primary qHTS assay for inhibitors of the protease papain (AID 1645873);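 note: papain turnover of Z-FR-AMC read as the AMC fluorescence gain over 10 min; series mostly up to about 50 µM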
# Papain (Carica papaya), sequence (P00784 whole entry, looked up): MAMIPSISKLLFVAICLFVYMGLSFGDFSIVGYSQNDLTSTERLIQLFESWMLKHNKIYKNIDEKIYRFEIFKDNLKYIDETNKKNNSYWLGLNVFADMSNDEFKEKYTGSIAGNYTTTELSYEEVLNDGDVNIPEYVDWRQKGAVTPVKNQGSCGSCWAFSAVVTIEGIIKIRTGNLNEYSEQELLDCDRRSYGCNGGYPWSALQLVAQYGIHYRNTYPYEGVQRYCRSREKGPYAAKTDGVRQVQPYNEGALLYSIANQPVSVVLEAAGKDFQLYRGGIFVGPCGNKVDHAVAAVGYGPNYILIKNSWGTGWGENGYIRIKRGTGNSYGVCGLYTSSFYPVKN
# [4] = Primary qHTS for small molecule stabilizers of the endoplasmic reticulum resident proteome: Secreted ER Calcium Modulated Protein (SERCaMP) assay (AID 1508630)
# Procedure, shortened: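 GLuc-SERCaMP-expressing SH-SY5Y cells, pretreated 16 h with compound, are challenged with thapsigargin to empty ER calcium stores; after 4 h, coelenterazine is added directly to the medium and luminescence is imaged.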
# [5] = Counterscreen qHTS for small molecule stabilizers of the endoplasmic reticulum resident proteome: GLuc-NoTag assay (AID 1508627);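 note: SH-SY5Y cells given compound then 100 nM thapsigargin to empty ER calcium; series mostly up to about 76 µM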
# Procedure, shortened: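 SH-SY5Y cells stably expressing constitutively secreted GLuc (no SERCaMP tag) were pre-incubated 5 h, treated with compound for 19 h, then 100 nM thapsigargin for 4 h at 37C; medium GLuc read by coelenterazine luminescence.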
# [6] = Confirmatory qHTS for small molecule stabilizers of the endoplasmic reticulum resident proteome: Secreted ER Calcium Modulated Protein (SERCaMP) assay (AID 1508628); note: potency is the fitted concentration of half-maximal effect; nearly all actives have a fitted effect of over 40% in size
# Procedure, shortened: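 We seeded SH-SY5Y-GLuc-SERCaMP cells, added compounds (three concentrations in the primary run, eleven up to 76.6 uM in confirmation), incubated 16 h, depleted ER calcium with thapsigargin, and read luciferase 4 h later.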
# [7] = biological target: N-terminal Xaa-Pro-Lys N-methyltransferase 1 (Homo sapiens) (UniProt Q9BV86); assay: Confirmatory qHTS for Inhibitors of N-terminal methyltransferase 1 (NTMT1): MTaseGlo Assay (AID 1645874);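 note: luminescence from SAH made as NTMT1 methylates SPKRIA peptide using SAM; series mostly up to about 100 µM; nearly all actives have a fitted effect of over 65% in size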
# N-terminal Xaa-Pro-Lys N-methyltransferase 1 (Homo sapiens), sequence (Q9BV86 whole entry, looked up): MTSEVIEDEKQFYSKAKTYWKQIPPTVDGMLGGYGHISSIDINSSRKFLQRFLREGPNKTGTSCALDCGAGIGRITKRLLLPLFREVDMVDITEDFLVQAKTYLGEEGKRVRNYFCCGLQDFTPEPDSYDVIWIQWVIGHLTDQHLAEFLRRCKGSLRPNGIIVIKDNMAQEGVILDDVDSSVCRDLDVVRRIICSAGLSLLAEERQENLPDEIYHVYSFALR
# Procedure, shortened: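 qHTS format: NTMT1 125 nM, SAM 100 uM, peptide SPKRIA 1 uM final; 15 min compound preincubation, 30 min reaction at room temperature. MTase-Glo luminescence.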
# [8] = Cell Viability qHTS for small molecule stabilizers of the endoplasmic reticulum resident proteome (AID 1508629); conditions: cell viability counter-screen, 100 nM thapsigargin for final 4 h;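 note: human SH-SY5Y neuroblastoma cells carrying the GLuc-SERCaMP reporter; compound exposure about 46 h in total before the viability read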
# [9] = biological target: Rap guanine nucleotide exchange factor 3 (Homo sapiens) (UniProt O95398); assay: Confirmatory qHTS for antagonist of cAMP-regulated guanine nucleotide exchange factor 3 (EPAC1) (AID 1645880); note: nearly all actives have a fitted effect of over 55% in size
# Rap guanine nucleotide exchange factor 3 (Homo sapiens), sequence (O95398 whole entry, looked up): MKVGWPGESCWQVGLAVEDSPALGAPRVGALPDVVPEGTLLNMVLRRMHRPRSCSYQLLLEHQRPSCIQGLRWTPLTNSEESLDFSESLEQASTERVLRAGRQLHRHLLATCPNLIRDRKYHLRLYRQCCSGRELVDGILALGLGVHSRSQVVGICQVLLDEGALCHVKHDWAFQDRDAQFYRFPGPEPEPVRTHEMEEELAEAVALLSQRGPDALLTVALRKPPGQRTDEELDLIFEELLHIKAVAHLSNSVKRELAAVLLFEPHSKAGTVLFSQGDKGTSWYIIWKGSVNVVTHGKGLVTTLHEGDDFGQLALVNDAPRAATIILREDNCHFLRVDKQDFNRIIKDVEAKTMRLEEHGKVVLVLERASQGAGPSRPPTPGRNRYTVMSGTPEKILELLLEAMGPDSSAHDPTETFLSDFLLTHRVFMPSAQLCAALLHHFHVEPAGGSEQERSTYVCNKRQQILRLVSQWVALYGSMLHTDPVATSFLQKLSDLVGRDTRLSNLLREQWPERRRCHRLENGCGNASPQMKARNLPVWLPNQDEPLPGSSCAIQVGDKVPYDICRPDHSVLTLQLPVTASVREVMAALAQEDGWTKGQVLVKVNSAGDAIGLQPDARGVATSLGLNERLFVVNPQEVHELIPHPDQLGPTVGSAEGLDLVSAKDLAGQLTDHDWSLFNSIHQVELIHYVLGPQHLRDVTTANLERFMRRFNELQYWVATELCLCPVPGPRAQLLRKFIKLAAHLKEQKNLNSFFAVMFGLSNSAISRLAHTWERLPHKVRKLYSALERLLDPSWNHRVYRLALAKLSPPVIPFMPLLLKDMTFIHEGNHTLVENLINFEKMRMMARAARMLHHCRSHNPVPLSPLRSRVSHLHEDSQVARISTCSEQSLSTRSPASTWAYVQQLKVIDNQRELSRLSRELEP
# Procedure, shortened: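 Nucleotide exchange uses 100 nM EPAC1, 250 nM RAP1B-BODIPY-GDP and 50 uM GDP, with compounds in a concentration-titration series. After 5 min at room temperature, fluorescence (480 nm ex/540 nm em) is read every 5 min for 30 min. Data are normalized to control ATA and DMSO.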
# [10] = biological target: Rap guanine nucleotide exchange factor 3 (Homo sapiens) (UniProt O95398); assay: Confirmatory qHTS for agonist of cAMP-regulated guanine nucleotide exchange factor 3 (EPAC1) (AID 1645881);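 note: EPAC1 catalysed release of BODIPY-GDP from Rap1B seen as fluorescence loss; nearly all actives have a fitted effect of over 75% in size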
compound,measurement,setting,value
NC(=O)COc1c(F)cc(SCCNS(=O)(=O)c2ccccc2)cc1F,Potency,[1],inactive
same,Potency,[2],inactive
same,Potency,[3],inactive
CC(N)Cc1c[nH]c2ccc(O)cc12 (stereo not drawn),Potency,[1],inactive
same,Potency,[2],inactive
same,Potency,[3],inactive
CC(N)c1cccc(Cl)c1Cl (stereo not drawn),Potency,[1],inactive
same,Potency,[2],inactive
same,outcome,[4],inactive
same,Potency,[3],inactive
CC(=O)OCC1=C(C(=O)O)N2C(=O)[C@@H](NC(=O)CCC[C@@H](N)C(=O)O)[C@H]2SC1,Potency,[1],inactive
same,outcome,[4],inactive
C[C@@H]1[C@@H]2Cc3ccc(O)cc3[C@@]1(C)CCN2CC1CC1,Potency,[1],inactive
same,outcome,[4],inactive
CN1CCc2cccc(Cl)c2CC1,Potency,[1],inactive
same,Potency,[2],inactive
same,Potency,[3],inactive
C[N+](C)(C)CC#CCOC(=O)Nc1cccc(Cl)c1,Potency,[1],inactive
same,Potency,[2],inactive
same,outcome,[4],inactive
same,Potency,[3],inactive
C[N+](C)(C)CCOC(=O)CBr,Potency,[1],inactive
same,Potency,[2],inactive
same,outcome,[4],inactive
same,Potency,[3],inactive
CCN(CCCl)Cc1ccccc1Br,Potency,[1],2820 nM (active)
same,outcome,[4],inactive
CC(C)[C@@]1(NC(=O)[C@@H]2C[C@@H]3c4cccc5[nH]cc(c45)C[C@H]3N(C)C2)O[C@@]2(O)[C@@H]3CCCN3C(=O)[C@H](Cc3ccccc3)N2C1=O,Potency,[1],inactive
same,outcome,[5],inactive
same,Potency,[6],25100 nM (active)
N[C@@H](CCl)C(=O)O,Potency,[1],inactive
same,outcome,[4],inactive
C[N+]1(C)C2CCC1CC(OC(=O)c1c[nH]c3ccccc13)C2 (stereo not drawn),Potency,[1],inactive
same,Potency,[2],inactive
same,Potency,[3],inactive
O=C1C=CC(=O)C=C1,Potency,[1],inactive
same,Potency,[2],inactive
same,outcome,[4],inactive
same,Potency,[3],inactive
NC(=O)c1cc(N2CC2)c([N+](=O)[O-])cc1[N+](=O)[O-],Potency,[1],inactive
same,Potency,[2],inactive
same,outcome,[4],inactive
same,Potency,[3],inactive
COc1ccc2c(c1)c(CCN1CCOCC1)c(C)n2C(=O)c1cccc(Cl)c1Cl,Potency,[1],inactive
same,outcome,[4],inactive
O=C(O)c1cc[c]([Hg][Cl])cc1,Potency,[1],inactive
same,outcome,[5],inactive
same,outcome,[4],inactive
NC(N)=Nc1ccc2[nH]c3c(c2c1)C[C@@]1(O)[C@H]2Cc4ccc(O)c5c4[C@@]1(CCN2CC1CC1)[C@H]3O5,Potency,[1],inactive
same,Potency,[2],inactive
same,outcome,[4],inactive
same,Potency,[3],inactive
same,Potency,[7],inactive
CN1CCC(c2c[nH]c3ccc(O)cc23)CC1,Potency,[1],inactive
same,Potency,[2],inactive
same,outcome,[4],inactive
same,Potency,[3],inactive
Clc1ccc(N2CC3CCC(C2)N3)nn1,Potency,[1],inactive
same,outcome,[5],inactive
same,max response,[8],-7.5%
same,Potency,[3],inactive
COc1cc(CC(C)N)c(OC)cc1I (stereo not drawn),Potency,[1],inactive
same,outcome,[4],inactive
C=CCN(C1=NCCN1)c1c(Cl)cccc1Cl,Potency,[1],inactive
same,outcome,[4],inactive
Cc1[nH]c2ccc(O)cc2c1CCN,Potency,[1],inactive
same,Potency,[2],inactive
same,outcome,[4],inactive
same,Potency,[3],inactive
CC(Cc1ccc(OCC(=O)O)cc1)NCC(O)c1cccc(Cl)c1 (stereo not drawn),Potency,[1],inactive
same,Potency,[2],inactive
same,outcome,[4],inactive
same,Potency,[3],inactive
COc1ccc2c(c1)C13CCCCC1C(C2)N(C)CC3 (stereo not drawn),Potency,[1],inactive
same,outcome,[5],inactive
same,Potency,[6],2000 nM (active)
same,Potency,[3],inactive
C#CCN[C@H](C)Cc1ccccc1,Potency,[1],inactive
same,Potency,[2],inactive
same,Potency,[3],inactive
CCOC(=O)c1ncn2c1[C@@H]1CCCN1C(=O)c1cc(OC)ccc1-2,Potency,[1],inactive
same,Potency,[2],inactive
same,outcome,[4],inactive
same,Potency,[3],inactive
NC(N)=NOCC[C@H](N)C(=O)O,Potency,[1],inactive
same,Potency,[2],inactive
same,outcome,[4],inactive
same,Potency,[3],inactive
CC(N)[C@H](O)c1ccc(O)c(O)c1 (stereo partly drawn),Potency,[1],inactive
same,Potency,[2],inactive
same,outcome,[4],inactive
same,Potency,[3],inactive
COc1ccc2[nH]cc(CCN)c2c1,Potency,[1],inactive
same,Potency,[2],inactive
same,outcome,[4],inactive
same,Potency,[3],inactive
CCCN(CCC)C1CCc2cccc(O)c2C1 (stereo not drawn),Potency,[1],inactive
same,Potency,[2],inactive
same,outcome,[4],inactive
same,Potency,[3],inactive
CC(N)Cc1c[nH]c2ccc(OCc3cccs3)cc12 (stereo not drawn),Potency,[1],inactive
same,Potency,[2],inactive
same,Potency,[3],inactive
C=CCN1C[C@@H](C)N([C@H](c2ccc(C(=O)N(CC)CC)cc2)c2cccc(OC)c2)C[C@@H]1C,Potency,[1],inactive
same,Potency,[2],inactive
same,Potency,[3],inactive
CCCC[N+]1(C)C2CC(OC(=O)[C@H](CO)c3ccccc3)CC1C1OC12 (stereo partly drawn),Potency,[1],inactive
same,Potency,[2],inactive
same,Potency,[3],inactive
NCCc1ccc(S(=O)(=O)F)cc1,Potency,[1],inactive
same,Potency,[2],inactive
same,Potency,[3],inactive
c1ccc2cc(CC3=NCCN3)ccc2c1,Potency,[1],inactive
same,Potency,[2],inactive
same,Potency,[3],inactive
C=CCN1CC[C@]23c4c5ccc(O)c4O[C@H]2/C(=N/NC(=O)c2ccccc2)CC[C@@]3(O)[C@H]1C5,Potency,[1],inactive
same,outcome,[4],inactive
CCCN1CCC[C@@H](c2cccc(O)c2)C1,Potency,[1],inactive
same,Potency,[2],inactive
same,outcome,[4],inactive
same,Potency,[3],inactive
CN1CC[C@@]2(C)c3cc(OC(=O)Nc4ccccc4)ccc3N(C)[C@@H]12,Potency,[1],inactive
same,outcome,[5],inactive
same,Potency,[6],39800 nM (active)
same,outcome,[4],inactive
COc1ccc2c(c1O)-c1cccc3c1[C@@H](C2)N(C)CC3,Potency,[1],inactive
same,outcome,[4],inactive
same,Potency,[3],inactive
CCCN(CCC)[C@H]1CCc2c(F)ccc(O)c2C1,Potency,[1],inactive
same,outcome,[4],inactive
same,Potency,[3],inactive
NC(Cc1ccc(N(CCCl)CCCl)cc1)C(=O)O (stereo not drawn),Potency,[1],794 nM (active)
same,outcome,[4],inactive
NNC(N)=O,Potency,[1],inactive
same,Potency,[3],inactive
N=C(N)c1ccc(CS(=O)(=O)F)cc1,Potency,[1],inactive
same,outcome,[4],inactive
same,Potency,[3],inactive
N[C@@]1(C(=O)O)CC[C@@H](C(=O)O)C1,Potency,[1],inactive
same,outcome,[4],inactive
same,Potency,[3],inactive
CCCn1c(C)c(C(=O)c2ccc3ccccc3c2)c2ccccc21,Potency,[1],inactive
same,outcome,[4],inactive
same,outcome,[9],inactive
same,Potency,[10],inactive
CCCN(CCC)C1Cc2cc(OC)c(OC)cc2C1,Potency,[1],inactive
same,outcome,[4],inactive
same,Potency,[3],inactive
